Inconclusive results are not listed. The source made the active and inactive calls. Unless noted, calls follow the shape of the dose curve; as a rule, active = well fitted curve in the direction sought with a large enough effect; inconclusive = small, poorly fitted or top-dose-only effect, or another doubt; inactive = no such curve, though single readings can be large; an effect the other way counts as inactive or inconclusive.
Tests used:
[1] = Cell Viability - LYMP2-011 (AID 969); also: nearly all actives have a fitted effect of over 60% in size
Summary of the method: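 Human lymphoblastoid cells (2500/well) were plated in complete medium, preincubated 5 hr at 37 C, then exposed to compounds for 24 hr at 37 C. Intracellular ATP was read by CellTiter-Glo luminescence, and AC50 came from Hill-equation concentration-response fits.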

[2] = Cell Viability - LYMP2-013 (AID 970); also: series mostly up to about 92 µM; nearly all actives have a fitted effect of over 55% in size
Summary of the method: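 Human lymphoblastoid cells, 2500/well, were preincubated 5 hr at 37 C, then treated with compounds for 24 hr at 37 C in complete medium. Intracellular ATP was read by CellTiter-Glo luminescence; AC50 from Hill-equation fits of concentration-response data.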

[3] = Cell Viability - LYMP2-017 (AID 972); also: series mostly up to about 92 µM; nearly all actives have a fitted effect of over 55% in size
Summary of the method: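 Human lymphoblastoid cells (2500/well) were seeded in complete medium, held 5 hr at 37 C, then exposed to compounds for 24 hr at 37 C. Intracellular ATP was read by CellTiter-Glo luminescence after 30 min at room temperature, with AC50 values from Hill-equation fits.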

[4] = Cell Viability - LYMP2-019 (AID 973); also: nearly all actives have a fitted effect of over 55% in size
Summary of the method: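 Human lymphoblastoid cells were seeded at 2500 cells/well, preincubated 5 hr at 37 C, then exposed to compounds for 24 hr at 37 C in complete medium. Intracellular ATP was measured by CellTiter-Glo luminescence; AC50 from Hill fits.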

[5] = Cell Viability - LYMP2-021 (AID 974);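 also: compound exposure lasts 24 hours at 37 °C; nearly all actives have a fitted effect of over 55% in size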
Summary of the method: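 Human lymphoblastoid cells (2500/well) were preincubated 5 hr at 37 C, then exposed to compounds for 24 hr at 37 C in complete medium. Intracellular ATP was read by CellTiter-Glo luminescence; AC50 came from Hill-equation fits of concentration-response data.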

[6] = Cell Viability - LYMP2-006 (AID 978); also: series mostly up to about 92 µM; nearly all actives have a fitted effect of over 60% in size
Summary of the method: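 In this cytotoxicity screen, the human lymphoblastoid line grew in complete medium with test compounds for 24 hr at 37 C. Cellular ATP served as the viability signal.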

[7] = Cell Viability - LYMP2-007 (AID 979);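 also: cells exposed to compound for 24 h before reading; nearly all actives have a fitted effect of over 60% in size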
Summary of the method: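 Human lymphoblastoid cells (2500/well) were plated in complete medium, incubated 5 hr at 37 C, then exposed to compounds for 24 hr at 37 C. Intracellular ATP was read by CellTiter-Glo luminescence after 30 min at room temperature; AC50 from Hill fits.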

[8] = Cell Viability - LYMP2-010 (AID 981); also: nearly all actives have a fitted effect of over 55% in size
Summary of the method: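 Human lymphoblastoid LYMP2-010 cells (2500/well) were preincubated 5 hr at 37 C, then exposed to compounds for 24 hr at 37 C in complete medium. Intracellular ATP was measured by CellTiter-Glo luminescence after 30 min at room temperature; AC50 from Hill-fitted concentration-response.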

[9] = Cell Viability - LYMP2-012 (AID 982)
[10] = Cell Viability - LYMP2-016 (AID 984); also: nearly all actives have a fitted effect of over 55% in size
Summary of the method: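 Concentration-dependent ATP depletion measured in LYMP2-016 lymphoblastoid cells, 24 h, 37 C; luciferase-based luminescent detection; Hill-equation AC50.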

[11] = Cell Viability - LYMP2-018 (AID 985);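 also: compound exposure lasted 24 hr at 37 °C; nearly all actives have a fitted effect of over 50% in size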
Summary of the method: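 Human lymphoblastoid cells (2500/well) were pre-incubated 5 hr at 37 C, then exposed to compounds for 24 hr at 37 C in complete medium. Viability was read as intracellular ATP by CellTiter-Glo luminescence; AC50 values came from Hill-equation fits.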

[12] = Cell Viability - LYMP2-020 (AID 986)
Summary of the method: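 Human lymphoblastoid cells, 2500/well, were pre-incubated 5 hr at 37 C, then exposed to compounds for 24 hr at 37 C in complete medium. Intracellular ATP was read by CellTiter-Glo luminescence, and AC50 was derived by Hill fitting of concentration-response data.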

[13] = Cell Viability - LYMP2-022 (AID 987); also: nearly all actives have a fitted effect of over 55% in size
Summary of the method: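 Human lymphoblastoid cells, 2500/well, preincubated 5 hr at 37 C, then exposed to compounds over a concentration range for 24 hr at 37 C in complete medium. Viability read as intracellular ATP by CellTiter-Glo luminescence after 30 min at room temperature; AC50 from Hill fits.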

[14] = Cell Viability - LYMP2-024 (AID 988); also: nearly all actives have a fitted effect of over 60% in size
Summary of the method: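 Human lymphoblastoid cells (2500/well) in complete medium were preincubated 5 hr at 37 C, then exposed to compounds for 24 hr at 37 C. Intracellular ATP was read by CellTiter-Glo luminescence; AC50 from Hill-equation fits of concentration-response data.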

[15] = Cell Viability - LYMP2-026 (AID 989); also: nearly all actives have a fitted effect of over 50% in size
Summary of the method: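 Human lymphoblastoid cells (2500/well) in complete medium were preincubated 5 hr at 37 C, then exposed to compounds for 24 hr at 37 C. Cellular ATP was read by CellTiter-Glo luminescence; AC50 from Hill-equation fits of concentration-response data.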

[16] = target: Luciferin 4-monooxygenase (Photinus pyralis) (UniProt P08659); test: Biochemical firefly luciferase enzyme assay for NPC (AID 624030);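 also: purified P. pyralis luciferase at 10 nM with luciferin and ATP substrate; series mostly up to about 59 µM; nearly all actives have a fitted effect of over 70% in size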
Summary of the method: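 Purified P. pyralis luciferase at 10 nM in 50 mM Tris Acetate (final), luminescence read within 5 minutes of enzyme addition to compounds. Activity normalised to PTC124 versus DMSO; concentration-response curves classed by r2, magnitude and activity.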

[17] = qHTS Assay for Identification of Small Molecule Antagonists for Thrombopoietin (TPO) Signaling Pathway (AID 918); conditions: TPO-dependent cell signaling reporter, antagonist mode
Summary of the method: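 Murine Ba/F3 cells stably expressing human TPO receptor and a Glycoprotein IIb promoter–luciferase reporter were IL-3-starved overnight, treated with compounds plus TPO (26 pM final, its EC50) for 24 hrs at 37 C, then read by luminescence.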

[18] = qHTS for differential inhibitors of proliferation of Plasmodium falciparum line W2 (AID 1883); conditions: Potency: Plasmodium falciparum W2 proliferation inhibition;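 also: potency is read from the fitted curve at half-maximal effect; parasites grown with compound for 72 h before lysis and staining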
[19] = Validation screen for small molecules that induce genotoxicity in human embryonic kidney (HEK293T) cells expressing luciferase-tagged ELG1 (AID 493106)
Summary of the method: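 HEK293T cells expressing luciferase-tagged ELG1 were exposed to compound or DMSO vehicle for 16 hr at 37 °C, 5% CO2. Genotoxic stress raises ELG1 levels, so increased luciferase signal after ONE-Glo addition and 30 min at room temperature marks hits.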

[20] = qHTS assay for small molecule agonists of the antioxidant response element (ARE) signaling pathway (AID 651741; active = well fitted activation curve with a large enough effect in the signal ratio; the % refers to the signal ratio; also: potency is read from the fitted curve at half-maximal effect)
Summary of the method: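 HepG2 ARE-bla cells plated at 2,000 cells/well and incubated 5 h at 37 C/5% CO2 received 23 nL compound in DMSO. After 16 h at 37 C, LiveBLAzer B/G FRET substrate was applied for 2 h at room temperature and fluorescence read.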

Measured: Potency

Chain of Luciferin 4-monooxygenase (Photinus pyralis) (P08659 whole entry, looked up): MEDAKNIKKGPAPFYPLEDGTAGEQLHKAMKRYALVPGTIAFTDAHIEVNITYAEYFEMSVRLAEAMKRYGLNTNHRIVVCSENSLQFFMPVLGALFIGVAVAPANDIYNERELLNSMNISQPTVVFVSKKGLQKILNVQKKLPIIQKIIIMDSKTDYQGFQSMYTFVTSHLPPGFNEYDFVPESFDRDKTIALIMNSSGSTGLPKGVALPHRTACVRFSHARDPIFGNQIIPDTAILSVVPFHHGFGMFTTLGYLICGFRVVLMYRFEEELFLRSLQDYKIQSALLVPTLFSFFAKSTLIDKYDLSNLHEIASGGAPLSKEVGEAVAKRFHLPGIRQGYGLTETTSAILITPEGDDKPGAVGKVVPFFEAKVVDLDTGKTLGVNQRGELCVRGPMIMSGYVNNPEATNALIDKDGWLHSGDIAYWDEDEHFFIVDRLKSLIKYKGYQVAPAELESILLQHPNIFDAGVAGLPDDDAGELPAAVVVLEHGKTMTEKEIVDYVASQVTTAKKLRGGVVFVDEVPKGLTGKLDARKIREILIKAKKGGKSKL

Cc1ccccc1O
inactive: [1] | [2] | [3] | [4] | [5] | [6] | [7] | [8] | [9] | [10] | [11] | [12] | [13] | [14] | [15]

Nc1ncnc2c1ncn2[C@@H]1O[C@H](COP(=O)(O)OP(=O)(O)OP(=O)(O)O)[C@@H](O)[C@H]1O
inactive: [16]

CC(C)COC(=O)OCN1C(=O)CN(CCN2CC(=O)N(COC(=O)OCC(C)C)C(=O)C2)CC1=O
active: [17] 0.251 µM

CC(=O)[C@H]1CC[C@H]2[C@@H]3CCC4=CC(=O)CC[C@]4(C)[C@H]3CC[C@]12C
active: [18] 7.94 µM | [20] 37.6 µM
inactive: [19]
